# PubChem BioAssay AID504371 (National Center for Advancing Translational Sciences (NCATS), 2011)
# Results filed as inconclusive are left out. Where a call stands in place of a potency, no number is given. Activity calls are given as the source filed them. The call rests on the fitted dose curve; in most records, active means well fitted curve in the direction sought with a large enough effect; inconclusive means small, poorly fitted or top-dose-only effect, or another doubt; inactive means no such curve, though single readings can be large or run the other way.
# Test: qHTS Assay for Compounds Blocking the Interaction Between CBF-beta and RUNX1 for the Treatment of Acute Myeloid Leukemia: ME-1 cellular proliferation, SAR for Probe
# Details: ME-1 cell proliferation, ATP luminescence, 48 h; series mostly up to 56.1 µM
# Description: NIH Chemical Genomics Center [NCGC] NIH Molecular Libraries Probe Production centers Network [MLPCN] MLPCN Grant: X01MH083259-01 Assay Submitter (PI): Paul Liu NCGC Assay Overview: Core Binding Factor (CBF) abnormalities are associated with 20-25% of all acute myeloid leukemias (AML), of which 5-10% are further sub classified as acute myelomonocytic leukemia with eosinophilia, also known as M4Eo in the FAB classification scheme. This subtype of leukemia is usually associated with chromosome 16 inversion (p13:q22). Chromosome 16 inversion results in formation of the fusion oncogene CBFB-MYH11, which encodes the fusion protein CBF-beta-SMMHC. […] It has been hypothesized that the interference of CBF-beta and RUNX1 binding could have therapeutic implications for patients with CBF mediated leukemias. We developed a CBF-beta and RUNX1 binding assay in AlphaScreenTM format and optimized it for high throughput screening to search for inhibitors. […]
# NCGC Assay protocol: 2uL/well media was dispensed per well into 1536-well white solid-bottom plates using Multidrop Combi dispenser. […] The plates were incubated at 37 °C with 5% CO2 and 95% humidity for 48 hours, and then ATP content was measured following the addition of 4uL/well of ATPlite reagent and a 20 min incubation on a ViewLux plate reader.
row,SMILES,Potency
1,CCc1sc(N)nc1-c1ccc(OC)cc1,inactive
2,Nc1ccc(Cl)cc1C(=O)c1ccc[nH]1,109 µM (active)
